Among all 1,300 compounds or so, about 1,200 (92%) were called active.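 The calls were made as follows: active = inhibition of the VIM-2 beta-lactamase enzyme above about 11% from the earlier first-round screen (limit read from the data); inactive = the rest.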 So high a share suggests a set chosen from earlier hits. These entries were drawn from the full list.
Test system: VIM-2 metallo-beta-lactamase (Pseudomonas aeruginosa)
Test: inhibition of VIM-2 nitrocefin hydrolysis – biochemical, epi-absorbance, hits shared with IMP-1 screen, confirmation (AID 2187);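 also: 0% = VIM-2 with DMSO and 100% = buffer wells without enzyme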
Settings: purified VIM-2, nitrocefin hydrolysis, at 5.6 µM, stronger effect = higher value

Q: How did the inhibition turn out when `CC(NS(=O)(=O)c1ccccc1)c1n[nH]c(=S)n1-c1ccccc1` (stereo unspecified) was run?
A: 28.1% (active)

Q: `CCOC(=O)N1CCN(C(=O)C2CCN(c3ncnc4c3sc3cccc(F)c34)CC2)CC1` was tested. Which inhibition did it give?
A: 22% (active)

Q: Which inhibition does the source give for `CNC(=O)c1ccsc1NC(=O)c1ccc(S(=O)(=O)N2CCOCC2)cc1` here?
A: 26.7% (active)

Q: For `CCOc1cc(/C=C2\SC(N3CCCCC3)=NC2=O)ccc1O`, which inhibition is on record?
A: 19% (active)

Q: For `CN(C)CCNc1ccc(-c2n[nH]c(=O)c3ccccc23)cc1[N+](=O)[O-]`, which inhibition is on record?
A: 84.4% (active)

Q: `COc1ccc(Cc2nnc(NS(=O)(=O)Cc3ccccc3)s2)cc1` was tested. Which inhibition did it give?
A: 21.1% (active)

Q: `O=c1[nH]c(-c2ccccc2)c(-c2ccccc2)[nH]1` was tested. Which inhibition did it give?
A: 45.7% (active)

Q: `CCOc1cc(/C=C2\SC(N3CCCC(C)C3)=NC2=O)ccc1O` (stereo unspecified) was tested. Which inhibition did it give?
A: 20.7% (active)

Q: For `Cc1cc([N+](=O)[O-])c(-c2ccc(/C=N/n3cnnc3)o2)cc1Cl`, which inhibition is on record?
A: 67.5% (active)

Q: Which inhibition does the source give for `Cc1cccn2c(=O)c(C=O)c(Nc3ccc(S(N)(=O)=O)cc3)nc12` here?
A: 26.6% (active)

Q: How did the inhibition turn out when `Cc1ccc(Cl)cc1-c1ccc(/C=N/n2cnnc2)o1` was run?
A: 41.2% (active)

Q: `CN1CCN(c2ccc(NC(=O)c3ccc4c(c3)[nH]c(=O)n4Cc3ccc(F)cc3)cc2)CC1` was tested. Which inhibition did it give?
A: 33.6% (active)

Q: How did the inhibition turn out when `COC(=O)c1c(NC(=O)c2ccc(S(=O)(=O)N3CCOCC3)cc2)sc2c1CCN(C(C)C)C2` was run?
A: 71.3% (active)

Q: Which inhibition does the source give for `O=C(NCCCN1CCOCC1)c1cnn2c(-c3ccccc3)cc(-c3ccccc3)nc12` here?
A: 45.4% (active)

Q: `COC(=O)c1ccc(-c2noc(CN(Cc3ccccn3)CC3CCCO3)n2)cc1` (stereo unspecified) was tested. Which inhibition did it give?
A: 26.8% (active)

Q: `Cc1ccc2nc(C)c3c(c2c1)N(c1ccccc1)CC3` was tested. Which inhibition did it give?
A: 25.2% (active)

Q: For `Cn1c2ccccc2c(=O)c2c(O)cccc21`, which inhibition is on record?
A: 38.6% (active)

Q: For `Cc1cc(NCc2ccco2)n2c(nc3ccccc32)c1C#N`, which inhibition is on record?
A: 53% (active)

Q: How did the inhibition turn out when `Cc1cc(-c2ccc(/C=N/n3cnnc3)o2)c([N+](=O)[O-])cc1C` was run?
A: 69.9% (active)

Q: For `CCN1CCCC1CNC(=O)c1cc2c(=O)n(C)c3ccccc3c2n1C` (stereo unspecified), which inhibition is on record?
A: 32.5% (active)

Q: `Cc1cc(C)c2nc3nc(C)cc(C)c3c(N)c2c1` was tested. Which inhibition did it give?
A: 28.1% (active)

Q: `C=CCn1c(-c2ccccc2OCC)n[nH]c1=S` was tested. Which inhibition did it give?
A: 24.7% (active)

Q: For `CC(=O)c1ccc(-c2ccc(Cn3c(C)nc4cc(N)c(C)nc43)cc2)cc1`, which inhibition is on record?
A: 26.6% (active)

Q: How did the inhibition turn out when `Cn1c(=O)c2c(nc(N3CCOCC3)n2CCNC2=NCCC2)n(C)c1=O` was run?
A: 28% (active)

Q: How did the inhibition turn out when `Fc1ccc(-c2ccc(CNCc3ccccn3)o2)cc1Cl` was run?
A: 54.3% (active)

Q: `CC1CCCC(C)N1CCCNC(=O)c1cc2c(=O)n(C)c3ccccc3c2n1C` (stereo unspecified) was tested. Which inhibition did it give?
A: 29.3% (active)
